# Pf Dd2 growth: blocks growth of Plasmodium falciparum Dd2 parasites. P. falciparum Dd2 growth, SYBR Green, 72 h; active compounds read low. activity change, % at 10 µM. 2.3% of 94,000 active. AID 1159554; in the data active = activity change below about -80%
# C diff growth: inhibitors of Clostridium difficile growth. Clostridium difficile clinical isolate growth, OD600, 24 h; active compounds read low. growth activity, negative = inhibition, % at 16 µg/mL (by protocol). 0.25% of 86,000 active. AID 1259249;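 active = mean growth activity at or below -80% and every replicate also at or below -80%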;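 note: 0% = DMSO wells and -100% = levofloxacin 16 µg/mL wells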
# T cruzi growth: blocks T. cruzi growth in NIH3T3 culture; T. cruzi beta-gal in NIH3T3, GalScreen luminescence, 90 h; inhibition, % at 8.34 µM; 5.9% of 77,000 active; AID 624255;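 active = mean inhibition above about 93%, with at least 55% of replicates each passing it, limit read from the data, passing the limit was not always enough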
# * hit, by the source's call; / = no result shown. Most compounds without a hit are left out; they make up all but 6.7% or so of the library.
SMILES,Pf Dd2 growth,C diff growth,T cruzi growth
O=S(=O)(Cc1ccccc1)N1CCCCN2[C@H](CO)[C@@H](c3ccc(C#Cc4ccccc4)cc3)[C@H]2C1,-22,54,57
C[C@@H]1CCCCO[C@H](CN(C)Cc2ccncc2)[C@@H](C)CN([C@@H](C)CO)C(=O)c2cc(NC(=O)C3CCCCC3)ccc2O1,-85*,1,44
Cc1ccc(S(=O)(=O)Nc2ccc3c(c2)C(=O)N([C@@H](C)CO)C[C@H](C)[C@H](CN(C)C(=O)Nc2c(C)noc2C)OCCCC[C@@H](C)O3)cc1,15,-1,/
C[C@@H]1CN([C@H](C)CO)C(=O)c2cccc(NC(=O)CCCCCC(=O)Nc3ccccc3N)c2O[C@H]1CN(C)Cc1ccncc1,-19,-3,/
O=C(C1CCOCC1)N1CC2(C1)[C@@H](c1ccccc1)[C@@H](CO)N2Cc1ccc(Cl)cc1,-18,-3,/
Cc1noc(C)c1NC(=O)Nc1ccc2c(c1)C(=O)N([C@H](C)CO)C[C@@H](C)[C@H](CN(C)Cc1ccc(C(=O)Nc3ccccc3N)cc1)O2,1,-1,/
O=C(N[C@@H]1CC[C@@H](CCNC(=O)c2cnccn2)O[C@H]1CO)c1ccc2c(c1)OCO2,3,/,19
C[C@@H]1CN([C@H](C)CO)C(=O)c2cc(NS(=O)(=O)c3ccc(Cl)cc3)ccc2O[C@@H]1CN(C)S(=O)(=O)c1ccc(F)cc1,23,3,33
O=C(c1cccc(F)c1)N1CCCCN2[C@H](C1)[C@H](c1ccc(-c3ccc(F)cc3)cc1)[C@@H]2CO,21,27,83
COc1cccc(NC(=O)N(C)C[C@@H]2Oc3cc(C#CC4(O)CCCC4)ccc3S(=O)(=O)N([C@@H](C)CO)C[C@H]2C)c1,0,4,/
COc1ccc(S(=O)(=O)Nc2ccc3c(c2)C(=O)N([C@H](C)CO)C[C@H](C)[C@H](CN(C)S(=O)(=O)c2ccccc2)OCCCC[C@@H](C)O3)cc1,-18,-3,/
COc1ccc(NC(=O)N(C)C[C@H]2Oc3c(NC(=O)c4ccncc4)cccc3C(=O)N([C@@H](C)CO)C[C@H]2C)cc1,-10,0,-14
OC[C@@H]1[C@@H](c2ccccc2)C2(CN(CC3CC3)C2)N1Cc1ccc(F)cc1,-88*,18,/
C[C@@H]1CN([C@@H](C)CO)C(=O)c2cccc(NS(=O)(=O)c3cccs3)c2O[C@H]1CN(C)Cc1ccc(Oc2ccccc2)cc1,-43,/,38
Cc1noc(C)c1S(=O)(=O)N(C)C[C@@H]1OCCCC[C@@H](C)Oc2ccc(NC(=O)Nc3ccccc3)cc2C(=O)N([C@H](C)CO)C[C@H]1C,-83*,14,/
CCCC#Cc1ccc([C@H]2[C@@H](C#N)N(C(=O)C3CCOCC3)[C@H]2CO)cc1,-33,6,92
C[C@H]1CN([C@@H](C)CO)C(=O)c2cc(NC(=O)CCCCCC(=O)Nc3ccccc3N)ccc2O[C@@H]1CN(C)S(C)(=O)=O,55,-5,/
C[C@H](CO)N1C[C@H](C)[C@@H](CN(C)Cc2ccc(C(=O)Nc3ccccc3N)cc2)Oc2c(NC(=O)Nc3ccc(F)cc3)cccc2C1=O,-85*,-4,/
CCC(=O)Nc1ccc2c(c1)C(=O)N(C)C[C@@H](OC)[C@@H](C)CN(C(=O)CN1CCOCC1)[C@@H](C)CO2,/,/,-7
CCCc1cn(CC[C@@H]2CC[C@H](NS(=O)(=O)c3ccc(-c4ccccc4)cc3)[C@H](CO)O2)nn1,-92*,-5,52
CCCNC[C@@H]1[C@@H](c2ccc(C3=CCCCC3)cc2)[C@@H](CO)N1C(=O)C1CCC1,-73,9,/
C[C@@H]1CN([C@H](C)CO)C(=O)c2cc(NC(=O)CCN3CCOCC3)ccc2O[C@@H]1CN(C)C(=O)Nc1ccc(F)cc1,40,6,-1
N#C[C@@H]1[C@H](c2ccccc2)[C@H](CO)N1S(=O)(=O)c1ccc(F)cc1,41,-14,33
O=C(C[C@@H]1C=C[C@H](NC(=O)c2ccccn2)[C@H](CO)O1)NCc1cc(F)cc(F)c1,19,/,16
C[C@H](CO)N1C[C@H](C)[C@H](CN(C)Cc2ccccc2)Oc2c(NS(=O)(=O)c3ccc(F)cc3)cccc2C1=O,-40,2,21
SMILES,Pf Dd2 growth,C diff growth,T cruzi growth
C[C@@H]1CN([C@H](C)CO)C(=O)c2cc(NC(=O)Nc3ccc(F)cc3)ccc2O[C@@H]1CN(C)C(=O)Nc1ccc(F)cc1,-12,2,-7
OC[C@H]1[C@@H](c2ccc(C#Cc3ccccc3F)cc2)[C@H]2CN(Cc3cncnc3)CCCCN21,-10,-7,30
CCCC(=O)N1CC2(CN(C(=O)Nc3cccc(F)c3)C2)c2c(n(C)c3cc(OC)ccc23)[C@H]1CO,-82*,8,/
COc1ccc2c3c([nH]c2c1)[C@@H](CO)N(C(=O)C1CCCCC1)CC31CCN(Cc2nccs2)CC1,-87*,-4,/
C[C@H](CO)N1C[C@H](C)[C@H](CN(C)Cc2ccc(-c3ccccc3)cc2)OCc2ccccc2-c2ccccc2C1=O,-87*,8,/
Cc1ccccc1S(=O)(=O)N1[C@H](CO)[C@@H](c2ccc(C#CC3CC3)cc2)[C@@H]1C#N,-87*,5,89
O=C(NC[C@H]1CC[C@H]2[C@H](CN2Cc2ccc(Oc3ccccc3)cc2)O1)C1CCOCC1,9,-1,/
Cc1cccc(S(=O)(=O)N2C[C@H]3[C@@H](c4ccccc42)[C@H](CO)N3Cc2cccnc2)c1,-26,-18,85
Cc1noc(C)c1S(=O)(=O)N(C)C[C@H]1OCCCC[C@H](C)Oc2ccc(NC(=O)Nc3cccc4ccccc34)cc2C(=O)N([C@H](C)CO)C[C@H]1C,-92*,0,/
C[C@@H]1CN([C@H](C)CO)C(=O)c2cc(NC(=O)Cc3ccccc3)ccc2O[C@@H](C)CCCCO[C@@H]1CN(C)C(=O)Nc1cccc2ccccc12,-92*,14,83
O=C(C[C@H]1C[C@@H]2c3cc(NC(=O)Nc4ccc(C(F)(F)F)cc4)ccc3O[C@@H]2[C@@H](CO)O1)NCc1ccc(Cl)cc1,-54,/,-14
C[C@H](CO)N1C[C@H](C)[C@@H](CN(C)C(=O)Nc2cccc3ccccc23)Oc2ccc(NC(=O)Cc3cn(C)c4ccccc34)cc2C1=O,-87*,/,-12
CN(C)C(=O)c1ccc(-c2ccc(C3[C@H]4CNC[C@@H]3N4C(=O)Nc3cccc(Cl)c3)cc2)cc1 (stereo not given in full),37,-3,/
C[C@@H]1CCCCO[C@@H](CN(C)C(=O)Nc2cccc3ccccc23)[C@@H](C)CN([C@@H](C)CO)C(=O)c2cc(NC(=O)Nc3ccc(C(F)(F)F)cc3)ccc2O1,-91*,6,/
C[C@H]1CN([C@@H](C)CO)C(=O)CCCn2cc(nn2)CO[C@H]1CN(C)Cc1ccc(O)cc1,20,/,18

# Assay outcomes (PubChem BioAssay)
